Compound activity: PubChem, Buhrlage Lab, Dana-Farber Cancer Institute and Novartis Institutes for BioMedical Research (Cambridge, Mass)
OTUD3 inh – human OTUD3 deubiquitinase inhibition | Q5T2D3 | purified OTUD3, Ub-rhodamine fluorescence, 2 h | inhibition, % at 25 µM | 47,000 compounds, 0.7% hits | AID 1645858
USP30 block – blocks human USP30 ubiquitin-rhodamine cleavage. purified USP30, Ub-rhodamine cleavage fluorescence. inhibition, % at 25 µM. 47,000 compounds, 5.3% hits. Q70CQ3
USP28 inh – blocks human USP28 ubiquitin-rhodamine cleavage. Q96RU2. inhibition, % at 25 µM. 47,000 compounds, 3% hits. purified USP28, Ub-rhodamine cleavage fluorescence, 30 min
Target sequence (Q96RU2 whole entry, looked up): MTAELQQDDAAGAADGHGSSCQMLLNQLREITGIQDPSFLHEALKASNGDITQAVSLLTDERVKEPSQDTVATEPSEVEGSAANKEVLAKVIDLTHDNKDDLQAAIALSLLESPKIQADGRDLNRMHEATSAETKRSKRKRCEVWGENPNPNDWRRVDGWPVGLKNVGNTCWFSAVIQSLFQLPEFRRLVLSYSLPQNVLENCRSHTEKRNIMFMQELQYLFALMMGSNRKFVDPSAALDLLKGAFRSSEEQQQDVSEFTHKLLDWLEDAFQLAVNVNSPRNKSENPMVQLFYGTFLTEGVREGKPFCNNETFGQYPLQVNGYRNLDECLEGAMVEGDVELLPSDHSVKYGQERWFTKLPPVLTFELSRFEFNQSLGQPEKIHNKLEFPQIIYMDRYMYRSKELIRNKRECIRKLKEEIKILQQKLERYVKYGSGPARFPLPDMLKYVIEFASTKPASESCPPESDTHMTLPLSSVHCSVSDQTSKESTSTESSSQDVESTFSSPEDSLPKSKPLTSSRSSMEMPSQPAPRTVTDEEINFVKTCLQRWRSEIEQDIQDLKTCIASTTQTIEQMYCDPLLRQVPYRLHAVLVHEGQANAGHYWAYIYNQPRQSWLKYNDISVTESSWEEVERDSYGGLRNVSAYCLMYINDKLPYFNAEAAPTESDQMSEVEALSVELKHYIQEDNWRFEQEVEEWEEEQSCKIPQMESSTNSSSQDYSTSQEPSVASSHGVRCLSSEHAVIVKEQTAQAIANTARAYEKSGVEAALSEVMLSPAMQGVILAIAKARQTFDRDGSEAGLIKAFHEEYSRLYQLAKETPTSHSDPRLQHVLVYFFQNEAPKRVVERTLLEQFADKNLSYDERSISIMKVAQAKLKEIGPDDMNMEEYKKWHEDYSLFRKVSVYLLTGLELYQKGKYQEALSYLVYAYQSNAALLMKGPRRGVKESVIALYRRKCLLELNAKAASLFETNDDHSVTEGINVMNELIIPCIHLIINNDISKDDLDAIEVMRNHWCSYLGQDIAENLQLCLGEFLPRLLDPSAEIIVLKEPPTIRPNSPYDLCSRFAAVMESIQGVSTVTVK
USP8 block – human USP8 deubiquitinase inhibition; 47,000 compounds, 4.2% hits; AID 1645853; inhibition, % at 20 µM; P40818; purified USP8, Ub-rhodamine cleavage fluorescence, 30 min
USP17 block – inhibitors of human USP17 deubiquitinase. 47,000 compounds, 6.5% hits. A8MUK1. AID 1645855. inhibition, % at 50 µM. purified USP17, Ub-rhodamine cleavage fluorescence, 3 h
The depositor's hits bear a star; . = no result shown. This is a sample that favours compounds with a hit; in the whole collection about 13% have one here. Cut-off read from the data, not from the text of the source: active = inhibition above about 30%; inactive = the rest.

SMILES	OTUD3 inh	USP30 block	USP28 inh	USP8 block	USP17 block
O=C(NCCc1ccccc1)c1cnc2sc3c(n2c1=O)CCC3	0	-40	-6	-5	-7
CN1CCn2cc(S(=O)(=O)Nc3ccc(F)cc3)cc2C1=O	0	-8	-4	4	1
O=C(NCC1CCCO1)c1cn(Cc2ccccc2)nc1-c1cccnc1 (configuration not stated)	1	-10	-9	-11	0
O=C(CCc1nnc2n(Cc3ccccc3Cl)c(=O)c3ccccc3n12)NCc1ccccc1	11	-3	5	47*	18
Cc1cccc(NC(=O)Cn2c(N3CCOCC3)nc3cc(C)n(C)c3c2=O)c1	-1	61*	12	10	47*
CN(C)c1cc(-n2cnc(C(=O)Nc3ccccc3)c2)ncn1	-2	26	9	-7	17
CCCn1c(=O)c2sccc2n2c(CCC(=O)N3CCc4ccccc4C3)nnc12	7	9	6	87*	.
Cc1ccccc1OCCC(=O)Nc1cccc(S(=O)(=O)Nc2ccccc2Cl)c1	17	26	29	15	55*
COCCNC(=O)C1c2ccccc2C(=O)N(Cc2ccccc2)C12CCCC2 (configuration not stated)	8	32*	12	10	-1
CC(CNc1nccn(-c2ccc3c(c2)OCO3)c1=O)c1ccccc1 (configuration not stated)	12	16	12	7	12
Cc1sc2ncc(C(=O)NC3CC3)c(=O)n2c1C	9	20	3	10	0
O=C(CCc1nnc2ccc(N3CCCC3)nn12)N1CCCC1	13	24	8	19	18
CC(C)NC(=O)CN1CCC(c2ccncc2)CC1	-3	-7	-17	-6	-2
c1ccc2c(-c3nnc(C4CC4)o3)nnc(NCCCN3CCCC3)c2c1	-11	-44	-7	-4	40*
Cc1ccccc1NC(=O)Cn1cc(S(=O)(=O)Cc2ccccc2)c2ccccc21	0	-68	0	35*	.
O=C(Nc1cccc(Cl)c1)N1CCC(c2nc(-c3cccnc3)no2)CC1	-7	-6	-7	-1	-17
CN(C)c1ccc(C2CC(c3c(O)n(C)c(=O)[nH]c3=O)=Nc3ccccc3S2)cc1 (configuration not stated)	15	24	51*	18	65*
CC(C)c1ccc(N2CCN(Cc3ccc(F)cc3)C2=O)cc1	7	3	31*	12	7
COc1ccccc1CNC(=O)CCn1c(=O)c2ccccc2n(Cc2ccccc2C#N)c1=O	13	23	12	2	40*
N#Cc1cccc(CN2CCCC3(Cc4ccccc4CNC3=O)C2)c1 (configuration not stated)	-8	2	-11	-16	-21
O=C(Nc1cc(Cl)cc(Cl)c1)c1csnn1	0	6	3	5	58*
Cc1ccccc1Cc1nc(-c2ccnc(N3CCOCC3)c2)no1	9	13	32*	15	9
O=C(Cn1cc(S(=O)(=O)Cc2ccccc2)c2ccccc21)NCCC1=CCCCC1	-8	-55	-6	-6	-13
Cc1ccccc1OCC(=O)OCC(=O)N(C)c1ccccc1	9	16	0	0	4
CN1[C@@H](CCC(=O)N2CCN(c3ccccn3)CC2)CNC(=O)[C@@H]2[C@H]1CCN2C1CCCCC1	1	-2	25	39*	-55
SMILES	OTUD3 inh	USP30 block	USP28 inh	USP8 block	USP17 block
O=C(Cc1cccnc1)N[C@@H]1CC[C@@H](Oc2ccccc2)[C@@H](O)[C@@H]1O	1	18	7	73*	31*
COc1ccc(CC(=O)Nc2cccn3c(C)nnc23)c(Cl)c1	0	-16	0	-3	0
CCOc1ccccc1C(=O)NCC(=O)OC(C(=O)c1c[nH]c2ccccc12)c1ccccc1 (configuration not stated)	-8	-34	-5	-4	54*
c1ccc(Cc2nnc(N3CCOCC3)c3ccccc23)cc1	14	26	34*	11	13
O=C(CCc1nnc2n(Cc3ccccc3Cl)c(=O)c3ccccc3n12)NCc1ccccn1	13	65*	36*	-7	45*
O=C(NCCc1cccc(F)c1)c1ccc2ccc(N3CCN(c4ncccn4)CC3)n2c1	-20	-121	-27	25	2
CNC(=O)CC(=O)N1C[C@H](Oc2ccccn2)[C@H]2C[C@@H]1Cc1c2[nH]c2ccccc12	-40	-119	-57	-216	-53
CC1=CC(=O)C(C2=C(O)C(=O)C(C)=CC2=O)=C(O)C1=O	36*	20	46*	32*	94*
COc1cc(Cl)c(C)cc1-n1cc(C(=O)c2cc(Cl)ccc2O)cc(C#N)c1=O	-91	-226	-98	5	-26
c1ccc2c(c1)OCC(c1nc(-c3ccc(-n4ccnc4)nc3)no1)O2 (configuration not stated)	-5	-4	0	3	15
COc1cccc(NC(=O)CSC2=NC3(CCCC3)Nc3ccccc32)c1	-21	-121	-13	-7	8
Nc1cccc(C(=O)c2ccc(C(=O)O)c(C(=O)O)c2)c1	-7	-61	-3	-16	-16
COc1cc(NC(=O)CSc2nnc(-c3cc4ccccc4n3C)o2)cc(OC)c1	20	49*	15	16	20
Cc1cc(C)n(-c2ccc(C(=O)NCc3ccc(F)cc3)cn2)n1	9	69*	34*	20	49*
O=C(Oc1ccc(-c2cnc3ccccc3n2)cc1)c1ccc(F)cc1	0	-2	-4	1	65*
O=C(CCSCc1cccc(F)c1)NCCc1ccc(Cl)cc1	11	37*	15	7	14
COc1cccc(NC(=O)CC2Sc3ccccc3NC2=O)c1 (configuration not stated)	13	39*	17	18	32*
Cc1ccc([C@H]2C[C@@H](O)[C@@H](O)[C@@H]2NC(=O)c2ccccc2)cc1	5	37*	4	2	23
O=c1ncn(Cc2ccc3c(c2)OCO3)cc1-c1ncc(C(F)(F)F)cc1Cl	2	46*	3	11	51*
Cc1ccc(F)cc1NC(=O)C1Cc2ccccc2CN1C(=O)c1ccco1 (configuration not stated)	-12	-130	-22	0	2
CC1(C)Cc2c(c(-c3ccccc3)nc3sc4c(SCc5ccccc5Cl)ncnc4c23)CO1	14	0	4	0	9
O=C(C1CCC1)N1CCN(c2nc3c(s2)CC(C(=O)N2CCCCC2)CC3)CC1 (configuration not stated)	2	1	8	-5	0
Cc1cccc(OCC(O)CN2CCC(Cc3ccccc3)CC2)c1 (configuration not stated)	11	13	2	0	-8
